Measurements from the supplement of paper PMC10849652.
About 7,900 targets were measured; listed, in parts, are those with a hit and a random draw of the rest. About 0.6% of all pairs of compound and target were hits.

compound: CCCS(=O)(=O)Nc1ccc(F)c(C(=O)c2c[nH]c3ncc(-c4ccc(Cl)cc4)cc23)c1F [vemurafenib]; assay: log2 fold change, soluble protein after heating vs DMSO (PISA); higher = thermal stabilisation; K562 cells, 10 uM, 30 min; active = over 0.2 and 3.5 SD of the protein, either way, in both replicates (recomputed)
Outline: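 K562 cells at 2×10^6 cells/mL were treated for 30 min with 10 μM compound, and aliquots were heated for 3 min over 48°C-58°C before pooling. Extraction used PBS with 0.5% NP-40 at 4°C, and soluble protein was the supernatant after 21,000xg for 90 min, measured by TMTpro 16plex LC-MS/MS with channel sums equalised. Thermal stability values, relative to control samples and from duplicates, are log2 fold changes.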

Sequence of UniProt P31150 (P31150 whole entry, looked up): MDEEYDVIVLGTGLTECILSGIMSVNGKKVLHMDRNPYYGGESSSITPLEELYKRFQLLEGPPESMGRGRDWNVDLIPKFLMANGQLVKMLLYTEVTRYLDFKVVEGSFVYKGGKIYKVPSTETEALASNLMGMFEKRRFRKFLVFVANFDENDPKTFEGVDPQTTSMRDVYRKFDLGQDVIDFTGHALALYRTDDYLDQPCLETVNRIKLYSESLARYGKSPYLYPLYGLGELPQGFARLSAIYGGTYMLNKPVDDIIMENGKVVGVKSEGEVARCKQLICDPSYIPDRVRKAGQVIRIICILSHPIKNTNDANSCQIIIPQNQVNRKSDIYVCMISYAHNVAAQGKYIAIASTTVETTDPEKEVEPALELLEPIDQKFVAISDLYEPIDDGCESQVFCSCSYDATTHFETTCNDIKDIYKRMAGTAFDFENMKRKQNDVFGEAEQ
Sequence of UniProt P30519 (P30519 whole entry, looked up): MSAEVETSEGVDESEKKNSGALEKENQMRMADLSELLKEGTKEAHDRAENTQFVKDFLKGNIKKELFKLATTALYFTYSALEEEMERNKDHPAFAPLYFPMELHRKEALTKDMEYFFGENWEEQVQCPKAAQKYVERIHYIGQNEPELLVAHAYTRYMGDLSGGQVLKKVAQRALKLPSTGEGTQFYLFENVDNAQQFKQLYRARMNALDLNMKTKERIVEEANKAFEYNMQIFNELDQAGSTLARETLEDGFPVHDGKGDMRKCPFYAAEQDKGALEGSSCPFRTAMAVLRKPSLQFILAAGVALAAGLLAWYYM
Sequence of UniProt Q8N9F7 (Q8N9F7 whole entry, looked up): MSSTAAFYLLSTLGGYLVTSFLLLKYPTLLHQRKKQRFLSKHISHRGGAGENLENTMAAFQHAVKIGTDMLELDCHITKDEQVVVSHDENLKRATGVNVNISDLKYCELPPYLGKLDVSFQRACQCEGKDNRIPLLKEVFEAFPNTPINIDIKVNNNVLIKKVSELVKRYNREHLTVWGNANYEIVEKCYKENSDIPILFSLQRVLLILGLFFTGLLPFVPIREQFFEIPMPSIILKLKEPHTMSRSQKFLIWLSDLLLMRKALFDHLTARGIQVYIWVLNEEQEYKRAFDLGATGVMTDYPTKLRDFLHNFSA
Sequence of UniProt Q5SSJ5 (Q5SSJ5 whole entry, looked up): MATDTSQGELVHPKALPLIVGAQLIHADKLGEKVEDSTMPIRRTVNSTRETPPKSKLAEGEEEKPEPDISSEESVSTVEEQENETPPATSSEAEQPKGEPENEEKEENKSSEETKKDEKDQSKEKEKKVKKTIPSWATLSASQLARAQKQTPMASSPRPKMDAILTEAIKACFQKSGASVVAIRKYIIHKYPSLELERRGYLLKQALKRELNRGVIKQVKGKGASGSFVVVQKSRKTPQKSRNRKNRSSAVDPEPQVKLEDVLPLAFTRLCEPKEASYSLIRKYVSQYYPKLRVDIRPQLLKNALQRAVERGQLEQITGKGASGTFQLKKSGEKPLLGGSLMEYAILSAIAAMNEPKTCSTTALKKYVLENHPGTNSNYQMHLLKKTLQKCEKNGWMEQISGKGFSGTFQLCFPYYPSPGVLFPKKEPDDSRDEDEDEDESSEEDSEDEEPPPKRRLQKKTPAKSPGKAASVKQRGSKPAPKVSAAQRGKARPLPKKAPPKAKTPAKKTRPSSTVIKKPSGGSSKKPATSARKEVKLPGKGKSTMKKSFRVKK
Sequence of UniProt Q8TEQ6 (Q8TEQ6 whole entry, looked up): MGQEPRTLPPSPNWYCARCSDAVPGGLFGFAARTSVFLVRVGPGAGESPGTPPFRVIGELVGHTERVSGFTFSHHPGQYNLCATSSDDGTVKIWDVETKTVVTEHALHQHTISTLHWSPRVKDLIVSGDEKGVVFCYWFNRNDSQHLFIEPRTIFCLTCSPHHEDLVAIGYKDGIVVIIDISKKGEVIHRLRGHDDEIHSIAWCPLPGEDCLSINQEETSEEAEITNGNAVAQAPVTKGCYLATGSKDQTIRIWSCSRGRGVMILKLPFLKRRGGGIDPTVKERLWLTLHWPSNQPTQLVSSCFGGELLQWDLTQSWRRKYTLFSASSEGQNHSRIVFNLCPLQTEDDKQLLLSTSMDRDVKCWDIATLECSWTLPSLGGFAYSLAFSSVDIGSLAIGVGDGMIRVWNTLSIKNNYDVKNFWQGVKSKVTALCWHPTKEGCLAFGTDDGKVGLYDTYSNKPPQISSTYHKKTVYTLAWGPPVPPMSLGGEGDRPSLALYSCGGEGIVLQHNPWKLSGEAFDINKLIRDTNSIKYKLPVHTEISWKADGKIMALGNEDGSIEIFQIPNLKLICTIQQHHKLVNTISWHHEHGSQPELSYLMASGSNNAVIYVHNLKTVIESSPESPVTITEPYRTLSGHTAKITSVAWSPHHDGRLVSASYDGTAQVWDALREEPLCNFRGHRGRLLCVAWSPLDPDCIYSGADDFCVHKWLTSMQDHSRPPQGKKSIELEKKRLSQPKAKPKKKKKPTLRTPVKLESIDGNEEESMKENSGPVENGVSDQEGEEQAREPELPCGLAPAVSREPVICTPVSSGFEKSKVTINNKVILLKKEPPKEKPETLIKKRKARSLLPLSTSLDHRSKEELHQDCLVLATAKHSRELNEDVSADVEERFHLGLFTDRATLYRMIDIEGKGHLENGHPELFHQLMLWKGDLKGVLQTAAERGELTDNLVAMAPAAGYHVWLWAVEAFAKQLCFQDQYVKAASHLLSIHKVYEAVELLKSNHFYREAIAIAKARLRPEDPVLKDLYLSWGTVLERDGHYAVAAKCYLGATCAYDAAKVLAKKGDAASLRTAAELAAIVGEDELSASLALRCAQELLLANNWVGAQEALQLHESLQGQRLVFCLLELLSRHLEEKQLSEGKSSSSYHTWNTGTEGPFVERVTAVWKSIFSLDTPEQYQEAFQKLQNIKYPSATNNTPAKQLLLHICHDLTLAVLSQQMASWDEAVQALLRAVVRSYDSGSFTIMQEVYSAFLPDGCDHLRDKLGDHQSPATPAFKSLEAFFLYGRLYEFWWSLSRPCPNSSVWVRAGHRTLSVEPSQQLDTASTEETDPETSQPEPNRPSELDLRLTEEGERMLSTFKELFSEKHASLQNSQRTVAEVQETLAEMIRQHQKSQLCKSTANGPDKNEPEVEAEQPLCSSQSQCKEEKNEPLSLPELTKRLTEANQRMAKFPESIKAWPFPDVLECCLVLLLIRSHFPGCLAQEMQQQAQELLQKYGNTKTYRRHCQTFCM
Sequence of UniProt Q02790 (Q02790 whole entry, looked up): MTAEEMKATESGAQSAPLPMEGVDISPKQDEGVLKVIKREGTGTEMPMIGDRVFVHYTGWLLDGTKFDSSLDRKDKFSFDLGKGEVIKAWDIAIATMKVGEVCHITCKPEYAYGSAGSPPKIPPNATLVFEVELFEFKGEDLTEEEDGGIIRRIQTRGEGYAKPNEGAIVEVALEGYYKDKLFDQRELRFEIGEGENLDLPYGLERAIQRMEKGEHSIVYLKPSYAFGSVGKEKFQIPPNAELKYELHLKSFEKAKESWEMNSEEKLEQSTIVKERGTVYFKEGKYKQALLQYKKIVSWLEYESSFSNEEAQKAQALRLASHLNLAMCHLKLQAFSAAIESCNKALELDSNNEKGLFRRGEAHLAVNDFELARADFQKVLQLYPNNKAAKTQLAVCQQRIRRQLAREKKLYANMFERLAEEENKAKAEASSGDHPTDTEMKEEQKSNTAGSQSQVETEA
Sequence of UniProt P08236 (P08236 whole entry, looked up): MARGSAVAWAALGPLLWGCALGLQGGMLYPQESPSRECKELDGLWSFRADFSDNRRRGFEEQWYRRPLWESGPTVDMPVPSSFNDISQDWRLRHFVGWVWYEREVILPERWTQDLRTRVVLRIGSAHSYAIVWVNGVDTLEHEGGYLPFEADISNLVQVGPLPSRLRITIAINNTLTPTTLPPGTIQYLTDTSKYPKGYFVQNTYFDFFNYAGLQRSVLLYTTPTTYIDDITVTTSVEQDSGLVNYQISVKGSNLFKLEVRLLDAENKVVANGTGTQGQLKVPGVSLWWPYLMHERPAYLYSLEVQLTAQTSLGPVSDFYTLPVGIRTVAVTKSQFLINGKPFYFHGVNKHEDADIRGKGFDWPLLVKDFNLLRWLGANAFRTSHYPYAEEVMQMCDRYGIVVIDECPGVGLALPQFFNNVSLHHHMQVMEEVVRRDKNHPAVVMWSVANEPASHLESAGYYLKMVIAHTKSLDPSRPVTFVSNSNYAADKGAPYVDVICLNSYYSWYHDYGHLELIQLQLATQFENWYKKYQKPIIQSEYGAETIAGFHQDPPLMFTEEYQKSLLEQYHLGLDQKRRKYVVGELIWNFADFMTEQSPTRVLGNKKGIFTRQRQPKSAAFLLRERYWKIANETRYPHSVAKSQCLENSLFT
Sequence of UniProt O15228 (O15228 whole entry, looked up): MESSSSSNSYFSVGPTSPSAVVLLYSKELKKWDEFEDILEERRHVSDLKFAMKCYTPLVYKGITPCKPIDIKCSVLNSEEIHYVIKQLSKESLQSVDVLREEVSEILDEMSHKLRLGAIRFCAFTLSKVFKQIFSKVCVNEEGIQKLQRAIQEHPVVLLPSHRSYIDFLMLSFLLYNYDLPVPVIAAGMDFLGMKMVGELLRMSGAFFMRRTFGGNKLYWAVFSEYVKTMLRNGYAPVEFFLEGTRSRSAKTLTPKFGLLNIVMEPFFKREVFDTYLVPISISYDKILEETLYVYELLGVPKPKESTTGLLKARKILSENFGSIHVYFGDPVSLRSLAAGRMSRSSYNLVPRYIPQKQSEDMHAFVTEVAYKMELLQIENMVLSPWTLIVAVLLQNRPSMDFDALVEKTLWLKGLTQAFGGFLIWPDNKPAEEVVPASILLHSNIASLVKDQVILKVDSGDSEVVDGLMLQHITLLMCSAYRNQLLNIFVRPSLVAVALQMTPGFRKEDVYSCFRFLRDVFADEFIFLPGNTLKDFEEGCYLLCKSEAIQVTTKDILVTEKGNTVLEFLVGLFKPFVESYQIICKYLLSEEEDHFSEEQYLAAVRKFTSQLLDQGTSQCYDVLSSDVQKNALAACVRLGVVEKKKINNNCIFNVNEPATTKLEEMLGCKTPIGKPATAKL

log2 fold change, inactive:
HADHB (UniProt P55084) -0.047
GDPD1 (UniProt Q8N9F7) 0.022
HBZ (UniProt P02008) -0.028
FNTA (UniProt P49354) -0.045
FUBP3 (UniProt Q96I24) 0.035
FAM91A1 (UniProt Q658Y4) -0.055
GTF3C4 (UniProt Q9UKN8) 0.032
HSPA8 (UniProt E9PK54) -0.036
GNPAT (UniProt O15228) 0.023
GTF2A2 (UniProt P52657) -0.083
HBA1 (UniProt P69905) 0.137
GDI1 (UniProt P31150) 0.015
HMOX2 (UniProt P30519) 0.034
HMGN2 (UniProt P05204) 0.032
GYG1 (UniProt P46976) 0.014
FKBP3 (UniProt Q00688) -0.015
HEATR5B (UniProt Q9P2D3) 0.019
FKBP4 (UniProt Q02790) 0.032
H2AFX (UniProt P16104) -0.232
GUSB (UniProt P08236) 0.06
HDAC6 (UniProt Q9UBN7) 0.004
FBXO42 (UniProt Q6P3S6) -0.086
HP1BP3 (UniProt Q5SSJ5) -0.014
GEMIN5 (UniProt Q8TEQ6) 0.015
